Data published in PubChem BioAssay AID720533 (National Center for Advancing Translational Sciences (NCATS), 2013).
Several values for one entry are separate records, joined by “and”; a condition that tells them apart may be missing. Equal values may be shown once. About 750 (4.2%) of roughly 18,000 compounds were called active. Another 13% or so got no clear call; they are omitted. The sample as a whole holds a higher share of actives than the screen did. A number with no mark means an inactive call. The call rests on the fitted dose curve; tested in HEK293 cells. Starred links: 1 amine or outer side, 2 acyl side, 3 side chain; linkers in the order of their positions; H or OH if unused. Positions of bridges follow the written chain, without caps; N, C: chain ends. Non-standard residues stand in square brackets, D forms with d. Residues, ends and D or L forms follow the SMILES beside them. *: point of attachment. X15 = NC1=N[C@@H]([C@H](N[*:1])C(=O)[*:2])C[C@H](O)N1; ΔAla(Z-3-ureido) = NC(=O)N/C=C(\N)C(=O)O; β3hOrn = NCCC[C@H](N)CC(=O)*; Dap = NC[C@H](N)C(=O)O

experiment: qHTS for Inhibitors of binding or entry into cells for Lassa Virus; conditions: Lassa virus pseudotyped entry inhibition, cell-based qHTS; series mostly up to 49.2 µM; activity change, negative = inhibition: at the top concentration
On the % scale 0 is the no-effect control and ±100 the full control effect; potency means the concentration at half of the fitted maximal effect.

Compound	activity change, negative = inhibition	Potency
CCOc1ccc(NS(=O)(=O)c2ccc(N)cc2)nn1	2.16%	
Fc1ccc(Cl)cc1-c1nc(Nc2ccncc2)c2nccnc2n1	-20.8%	
CCOC(=O)C1C/C(=C\C(C)=O)c2cccc(C(F)(F)F)c2O1 (configuration not stated)	7.88%	
CC(C)[C@@H](CO[Si](C)(C)C(C)(C)C)N1C[C@@H](N2CCCC2)CS1(=O)=O	-10.9%	
COC1CC(OC2CC[C@@]3(C=O)C4CC[C@]5(C)C(C6=CC(=O)OC6)CC[C@@]5(O)C4CC[C@]3(O)C2)OC(C)C1O (some centres not stated)		0.282 µM (active)
COC(=O)CC1c2ccccc2C(Cc2ccc(OC)cc2)=C(C)N1C(=O)OC (configuration not stated)	25.9% [at 8.59 µM] and -25.2% [at 8.59 µM]	
O=C(O)CCC(=O)O	-0.191%	
COc1ccc(CCNc2ncnc3sc(C(=O)N4CCCC4)c(C)c23)cc1OC	-8.35%	
C=CCN1C(=O)[C@]2(OCCC=C[C@H]2C)c2ccccc21	-16.5% [at 8.59 µM]	
O=Cc1c(Cl)cccc1Cl	-7.53%	
COCCN1C(=S)NC(c2cccc(F)c2)C(C(=O)OC)=C1C (configuration not stated)	11% [at 8.59 µM]	
CC(=O)OCC(=O)[C@@]1(O)CCC2C3CCC4=CC(=O)CC[C@]4(C)C3C(=O)C[C@]21C (some centres not stated)	-0.0255%	
CC(C)CNc1cccc2c1S(=O)(=O)N[C@H](CC(C)C)CO2	inactive	
COc1ccc(Nc2ncnc3ccc(OC)cc23)cc1	4.87%	
CCCCCCN1C[C@@H](O)[C@H](n2cc(-c3ccc(F)cc3)nn2)C[C@H]1c1ccccc1	-27.3%	
COc1c(O)cc2oc(-c3ccc(O)c(O)c3)cc(=O)c2c1O	-13.1%	
Cc1ccc(-c2ccc(CN3C(C(C)C)C(=O)N(Cc4cn(CCC5OCCCO5)nn4)CCS3(=O)=O)cc2)cc1 (configuration not stated)	-14.3%	
Nc1nc2c(nc(Cl)n2C2OC(CO)C(O)C2O)c(=O)[nH]1 (configuration not stated)	-8.45%	
Cc1csc(-c2coc3cc(O[C@@H]4O[C@H](CO)[C@@H](O)[C@@H](O)[C@H]4O)ccc3c2=O)n1	28%	
COc1cccc([C@@H]2Oc3ccc(Br)cc3C(=O)[C@H]2OC(=O)NCc2ccc3c(c2)OCO3)c1	-0.946%	
c1ccc(CN2CCN(Cc3ccc4c(c3)CN(Cc3c[nH]c5ccccc35)CCO4)CC2)nc1	-8.46%	
COc1ccccc1-c1ccnc(-n2ncc(C(=O)NCCc3ccncc3)c2C)n1	-18.3%	
NC(=O)C(=O)N/N=C/c1ccc([N+](=O)[O-])o1	-13%	
CNC(=O)C[C@H]1C(=O)N(Cc2ccccc2)C[C@@H]1CSC	7.21%	

Compound	activity change, negative = inhibition	Potency
COc1ccc(CN(C)CCn2cc(C(=O)N3CCSCC3)nn2)cc1C	-12%	
Nc1nc(-c2ccc3c(c2)C(=Cc2cc(Br)c(O)c(Br)c2)C(=O)N3)cs1	9.64%	
CN(C)CCc1c[nH]c2ccc(Cn3cncn3)cc12	5.48%	
C[C@@H](O)[C@@H]1NC(=O)[C@H](CCCCN)NC(=O)[C@H](Cc2c[nH]c3ccccc23)NC(=O)[C@H](Cc2ccccc2)NC(=O)[C@H](Cc2ccccc2)NC(=O)[C@H](CC(N)=O)NC(=O)[C@H](CCCCN)NC(=O)[C@@H](NC(=O)[C@@H]2CCCN2)CSSC[C@@H](C(=O)N[C@@H](CCCCN)C(=O)O)NC(=O)[C@H](CO)NC(=O)[C@H](CO)NC(=O)[C@H](Cc2ccccc2)NC1=O (H-PCKNFFWKTFSSCK-OH; disulfide 2-13)	-1.87%	
CC(C)[C@@H](CC(=O)N[C@@H]1CCNC[C@H]1C(=O)N[C@H](CC(=O)N[C@@H](CCC(=O)O)CC(=O)O)Cc1ccccc1)NC(=O)C[C@H](CO)NC(=O)[C@@H]1CNCC[C@H]1N	-0.433%	
CC1=C[C@H]2c3ccccc3C[C@H]2CO[C@]12C(=O)N(Cc1ccc(Br)cc1)c1ccccc12	16.7% [at 8.59 µM]	
C[C@@H]1C[C@H]2CC[C@H](O2)[C@H](C)C(=O)O[C@@H](C)C[C@@H]2CC[C@@H](O2)[C@@H](C)C(=O)O[C@H](C)C[C@H]2CC[C@H](O2)[C@H](C)C(=O)O[C@@H](C)C[C@@H]2CC[C@@H](O2)[C@@H](C)C(=O)O1		0.562 µM (active)
Fc1ccc(C(OCCN2CCN(C/C=C\c3ccccc3)CC2)c2ccc(F)cc2)cc1		28.2 µM (active)
CCCCCC(=O)N1C[C@H](n2cc(COC(=O)c3ccccc3)nn2)[C@@H](O)C[C@H]1c1ccc(Cl)cc1	-9.09%	
C/C=C(\C)C(=O)OC1C(OC(=O)C2(C)OC2C)c2cc3ccc(=O)oc3cc2OC1(C)C (configuration not stated)	4.77%	
COc1ccc(C2CC(=O)Oc3ccc(C(C)(C)C)cc32)cc1 (configuration not stated)	-3.99%	
NCCC[C@H](N)CC(=O)N[C@H]1CNC(=O)[C@H]([C@H]2C[C@H](O)NC(N)=N2)NC(=O)/C(=C/NC(N)=O)NC(=O)[C@H](CO)NC(=O)[C@H](CO)NC1=O (β3hOrn-[Dap]SS[ΔAla(Z-3-ureido)][X15]; lactam 1-C)	6.4%	
Brc1ccc(C2=NCCC(c3ccccc3)O2)cc1 (configuration not stated)	-12.7%	
CC(O)(COc1ccccc1)c1ccc2c(c1)CN(Cc1cn[nH]c1-c1ccc(F)cc1)CCO2 (configuration not stated)	-20.1%	
NNc1nnc(Cc2ccncc2)c2ccccc12	-16.1%	
CCOC(=O)CCN1C(=O)[C@@H]2[C@H]3[C@H](O)[C@H](O)CC(=NOCC(C)C)[C@@H]3CC[C@H]2C1=O	-24.6% [at 8.59 µM]	
CCCCCCCCCCCC(=O)O[C@H](CC(=O)O)C[N+](C)(C)C	-5.17%	
O=C1C(c2ccccn2)=[N+]([O-])c2ccccc21	1.18%	
CC1OC(OCC2OC(Oc3c(-c4ccc(O)c(O)c4)oc4cc(O)cc(O)c4c3=O)C(O)C(O)C2O)[C@@H](O)C(O)C1O (some centres not stated)	-10.4%	
COc1ccc([C@@H](NC(=O)C(F)(F)F)C2CCCC=C2c2ccccc2)cc1OC (some centres not stated)	-11.1% [at 8.59 µM]	
CC(C)=CCC[C@]1(C)[C@@H](CC=C(C)C)C[C@@]2(CC=C(C)C)C(=O)[C@]1(C(=O)C(C)C)C(=O)C(CC=C(C)C)=C2O		12.6 µM (active)
COc1cccc([C@@H]2Oc3ccc(Br)cc3C(=O)[C@H]2OC(=O)NCCc2ccc(OC)c(OC)c2)c1	33%	
O=c1[nH]c(=O)c2nc3ccccc3nc2[nH]1	4.84%	
